# This is one part of a sample in which hits are shown more often than they occur.
# GIRK2 activator: GIRK2 channel activators by thallium flux. P48051. HEK293 GIRK2/NPY4 cells, thallium flux fluorescence. activation (% efficacy), % for hits at 37.5 µM. 34,000 tested, under 10 active. AID 1259324;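 active means primary screen hit, no activity in plain HEK293 cells, and in GIRK2-only cells above 5% efficacy rising with concentration; inactive means the rest, including fluorescent compounds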;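 further: efficacy is normalized control-subtracted fluorescence 15 s after thallium addition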
# AMPAR-TARP mod: GluA2-stargazin AMPA receptor complex modulation; O88602+P19491; HEK293 GluA2+stargazin, membrane potential dye (FDSS), glutamate EC50; hits were called plate by plate, in both directions; calls only at 30 µM; hit rate 3.5% among 40,000;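 active means any of four per-well response measures lying three or more SD from its plate-wide compound average, in either direction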
# * = called active by the depositor; i = inactive; nt = no result shown; + = active, no number; ! = repeats disagree; [ ] = dose if it differs, or a comment.
SMILES,GIRK2 activator,AMPAR-TARP mod
COc1ccc(S(=O)(=O)CCC(=O)N(CCN(C)C)c2nc3ccc([N+](=O)[O-])cc3s2)cc1,nt,+
Cc1cccc(-n2ncc3c(=O)n(CC(=O)N4CCc5ccccc54)cnc32)c1C,nt,i
COCCNC(=O)C(=O)NCC1OCCCN1S(=O)(=O)c1ccc(OC)c(OC)c1 (stereo unspecified),nt,i
Cc1ccc([N+](=O)[O-])cc1NC(=O)C(=O)NCC(c1ccc(F)cc1)N(C)C (stereo unspecified),i,i
c1csc(-c2noc(-c3cc(-c4cccs4)[nH]n3)n2)c1,i,i
Cn1c(O)c(N=Nc2nc3c(c(=O)n(C)c(=O)n3C)n2Cc2ccccc2)c(=O)n(C)c1=O,nt,+
CCCCOCC(O)CN1CCN(c2cccc(C(F)(F)F)c2)CC1 (stereo unspecified),i,i
O=C(c1ccco1)N1CCc2ccc(NS(=O)(=O)Cc3ccccc3)cc21,i,i
Cc1ccc(S(=O)(=O)N2CCCCC2CC(=O)NCc2ccccn2)cc1 (stereo unspecified),i,i
COc1ccccc1CNC(=O)CC1CCCCN1S(=O)(=O)c1ccccc1 (stereo unspecified),nt,i
COc1ccc(S(=O)(=O)N2CCC(OC)CC2)cc1,nt,i
Cn1c(CSc2nc(N)cc(N)n2)nnc1SCC(=O)NC1CCCCC1,nt,i
COC(=O)c1ccc2nc(NC(=O)C3CCCCC3)sc2c1,i,i
COc1cc(OC)cc(C(=O)N2CCOC(c3ccccc3)C2)c1 (stereo unspecified),i,nt
COC(=O)c1sc2ccccc2c1NC(=O)C1CCCCC1,nt,+
Cc1ccc(-n2nc3c(c2-n2cccc2)CN(C(=O)c2ccsc2)C3)cc1,i,+
Cc1ccc(C(CNC(=O)C(=O)Nc2ccncc2)N2CCOCC2)cc1 (stereo unspecified),i,i
COc1cc(NC(=O)Cn2ccc3ccn(Cc4ccccc4C)c3c2=O)cc(OC)c1,i,nt
Cc1ccc(C(=O)N2CCN(c3nccn3C)CC2)cc1,i,i
CCc1ccc(S(=O)(=O)Nc2ccc3c(c2)N(C(=O)C2CC2)CC3)s1,i,+
CCOc1ccccc1NC(=O)C(=O)NCC1CCN(c2ncccn2)CC1,i,i
CCOc1ccc(NC(=O)CN2CCN(c3nccn3-c3ccc(C)cc3)CC2)cc1,i,i
COC(=O)c1ccc(-c2csc(NC(=O)c3ccc4nsnc4c3)n2)cc1,i,i
COc1cccc(N2CC(c3nc4ccccc4n3Cc3ccccc3Cl)CC2=O)c1 (stereo unspecified),nt,+
COc1ccc(-c2cc(CC(=O)NCc3ccccc3)no2)cc1,i,i
SMILES,GIRK2 activator,AMPAR-TARP mod
COc1ccc(CNC(=O)Cn2nc3c(c2NC(=O)c2ccc(C)c(C)c2)CSC3)cc1,i,i
COc1ccc(N2CCN(C(c3cccs3)C(C)NS(=O)(=O)c3ccc(Cl)cc3)CC2)cc1 (stereo unspecified),nt,+
O=C(NCc1n[nH]c(=O)c2ccccc12)c1ccc(=O)[nH]c1,i,i
CN1CCCC(C(=O)NCC#CCN2CCc3ccccc3C2)C1 (stereo unspecified),i,i
Cc1cc([N+](=O)[O-])ccc1NC(=O)c1ccc(=O)n(Cc2cccc([N+](=O)[O-])c2)c1,i,+
CC(O)(CNC(=O)c1ccccc1C(F)(F)F)c1ccc(-c2ccccc2)cc1 (stereo unspecified),i,i
O=S(=O)(NCCOc1ccc(-c2ccc(F)cc2)nn1)c1ccc(Br)cc1,i,+
COc1ccc(-c2nc3c(c(=O)c4ccccc4n3C)c(=O)n2CC(C)C)cc1,nt,i
O=C(NCCN1CCC(c2cccs2)CC1)C(=O)NCC1CCCO1 (stereo unspecified),i,i
O=C(Cc1ccc(F)cc1)NCCC(O)c1ccccc1 (stereo unspecified),i,i
CNC(=O)Cc1csc(SCC(=O)c2ccc3c(c2)OCO3)n1,i,nt
COC(=O)c1c(NC(=O)c2ccno2)sc2c1CCN(Cc1ccccc1)C2,i,nt
Cc1ccccc1-c1ccc(N2CCC(C(=O)NCc3ccco3)CC2)nn1,i,+
COc1ccc(S(=O)(=O)NCC(O)c2ccsc2)c(C)c1 (stereo unspecified),i,i
O=C(COc1ccc2ccccc2c1)NCC(O)c1ccc(C(F)(F)F)cc1 (stereo unspecified),i,nt
COc1ccccc1NC(=O)N1CCN(c2ccc(Nc3cccnc3)nn2)CC1,i,i
CC(Oc1ccccc1F)C(=O)N1CCN(c2ccc3nnc(-c4ccco4)n3n2)CC1 (stereo unspecified),i,+
O=C(Nc1ccc2c(c1)N(C(=O)c1ccco1)CC2)c1ccco1,i,i
COc1ccc(Cl)cc1NC(=O)N1CCN(Cc2nc(-c3ccco3)cs2)CC1,i,i
O=C(COc1ccccc1C1CC(c2ccccc2)=NN1C(=O)c1ccccc1)N1CCOCC1 (stereo unspecified),nt,+
Cc1cc(C)n(CC(=O)Nc2ccc(Cl)nc2)n1,i,i
Cn1c(=O)[nH]c(=O)c2c1nc(N1CCC(C(N)=O)CC1)n2CCCc1ccccc1,nt,i
COc1cn(CC(=O)N2CCCc3ccccc32)c(CSc2nccn2C)cc1=O,i,i
C=CCSc1ccnc2c1c(=O)n(C)c(=O)n2C,nt,+
CC(C)(C)C(=O)N1CCc2ccc(NC(=O)Cc3cccs3)cc21,i,i
SMILES,GIRK2 activator,AMPAR-TARP mod
O=C(NCC(c1cccc2ccccc12)N1CCCC1)C(=O)Nc1ccccc1F (stereo unspecified),i,i
COc1ccc(S(=O)(=O)Nc2nc(CCC(=O)Nc3nnc(C)s3)cs2)cc1,i,+
O=C(CCCCn1c(=O)c2ccccc2n(CC(=O)NC2CCCCC2)c1=O)NCc1cccs1,i,+
CCC(=O)N1CCN(c2ncnc3c2nnn3-c2cccc(OC)c2)CC1,nt,i
COc1ccc2nc(-c3cccc(NC(=O)Nc4ccc(F)cc4)c3)cn2n1,i,+
CC(C)NC(=O)c1ccc2c(=O)n(Cc3ccccc3)c3nnc(SCC(N)=O)n3c2c1,i,+
NC(=O)CSc1nc(-c2ccccc2)c(N)s1,i,i
CS(=O)(=O)c1ccc(CC(=O)Nc2ccccc2Oc2ccccc2)cc1,nt,+
CCCC(=O)N(CCN1CCOCC1)c1nc2c(OC)ccc(OC)c2s1,nt,+
Cn1c(=O)c2cc(C(=O)Nc3cccc(S(N)(=O)=O)c3)sc2n(C)c1=O,i,+
COc1ccc(S(=O)(=O)N2CCN(Cc3nnnn3-c3ccc(C)cc3)CC2)cc1C,i,+
Cc1ccc(-c2c(C)nn3c(NCCN4CCOCC4)cc(C)nc23)cc1,i,i
CSc1ccccc1C(=O)N(Cc1ccsc1)C1CC1,i,nt
CSc1ccc(CNC(=O)c2snc(C(=O)N3CCCC3)c2N)cc1,i,i
Cc1csc(NC(=O)c2ccc(S(=O)(=O)Nc3ccc(OC(F)(F)F)cc3)o2)n1,i,+
Cn1nnc2c(NCCCn3ccnc3)ncnc21,i,i
O=S(=O)(c1ccc(Cl)cc1)N1CCC(c2nc(-c3cccc(C(F)(F)F)c3)no2)CC1,i,nt
COc1ccc(NC(=O)c2cc(=O)c(OC)co2)c(OC)c1,i,+
O=C(NCCc1ccc(F)cc1)Nc1ccc([N+](=O)[O-])cc1,nt,+
